This is an account of results in PubChem BioAssay (Tox21).

Results filed as inconclusive are left out. Activity calls are given as the source filed them. Calls follow the shape of the dose curve; as a rule, active = well fitted activation curve with a large enough effect in the signal ratio in the repeat runs (not every such curve was filed as active); inconclusive = weak or mixed curves; inactive = flat fitted curve, though single readings scatter; the % refers to the signal ratio.
% is scaled to controls: 0 for no effect and ±100 for the full control effect.

The assay in a line: p53 small molecule agonists, cell-based qHTS assay (AID 1963582). The following applies: HCT-116 p53RE-bla reporter, beta-lactamase FRET ratio, 16 h; series mostly up to 66 µM; activation: at the top concentration. The text has this: National Center for Advancing Translational Sciences [NCATS]
Division of Preclinical Innovation [DPI]
U.S. Environmental Protection Agency [EPA]
National Institutes of Environmental Health Sciences [NIEHS]
National Toxicology Program [NTP]
U.S. Food and Drug Administration [FDA]
p53, a tumor suppressor protein, is activated following cellular insult, including DNA damage and other cellular stresses. The activation of p53 regulates cell fate by inducing DNA repair, cell cycle arrest, apoptosis, or cellular senescence. The activation of p53, therefore, is a good indicator of DNA damage and other cellular stresses. […] The activation of the reporter gene under culture conditions can be detected by fluorescence intensity. This cell line was used to screen the Tox21 10K compound library in a 1536-well plate format and to identify agonists that activate the p53 signaling pathway.
Tox21 Assay Protocol Summary:
The p53RE-bla cells were dispensed at 4,000 cells/5 ul/well in 1536-well black wall/clear bottom plates using a Multidrop dispenser. After the assay plates were incubated at a 37 C/5% CO2 incubator for 5 hours, 23 nL of compounds dissolved in DMSO, positive controls or DMSO only was transferred to the assay plate by a pin tool. The plates were incubated at 37 C for 16 hours. After 1 uL of LiveBLAzerTM B/G FRET substrate was added using a Flying Reagent Dispenser, the plates were incubated at room temperature for 2 hours, and fluorescence intensity was measured by an Envision plate reader.
In general terms: Quantitative high-throughput screening tests each substance at several concentrations.
Take `CC(N)=S`: the “activation” value is -1.26% (inactive). To `FC(F)(F)c1cccc(C2=CCN(CCc3ccc4ccccc4c3)CC2)c1` belongs -0.672% [at 30.3 µM] (inactive). With `O=C(CBr)OCc1ccccc1` the figure was 5.26% (inactive); with `C[C@H]1CNCCc2ccc(Cl)cc21`, 0.252% [at 30.3 µM] (inactive). With `Brc1ccccc1`, the “activation” value is 0.0334% (inactive). Take `CC1(c2ccc(Oc3ccccc3)cc2)OC(=O)N(Nc2ccccc2)C1=O` (stereo not given): the “activation” value is 12.4% (inactive).

As for `COC(=O)C(C)N(C(=O)c1ccco1)c1c(C)cccc1C` (stereo not given), the “activation” value was -2.34% (inactive).

Regarding `CCOCCOC(C)=O`, the “activation” value is 2.25% (inactive).

For `CC(=O)Nc1cc([As](=O)(O)O)ccc1O`, the “activation” value was 5.22% [at 30.3 µM] (inactive).

Consider `CCCC[N+]1(C)[C@@H]2CC(OC(=O)[C@H](CO)c3ccccc3)C[C@H]1[C@@H]1O[C@@H]12` (stereo not given in full), for which the “activation” value was 0.211% [at 30.3 µM] (inactive). For the compound `OC(c1ccc(Cl)cc1)(c1ccc(Cl)cc1)c1cccnc1`, the “activation” value is 6.77% (inactive). For `CC1(C)CON(Cc2ccccc2Cl)C1=O`, the “activation” value is -1.56% (inactive).

With `CCN(CC)C(=O)[C@@H]1C=C2c3cccc4[nH]cc(c34)C[C@H]2N(C)C1`, the “activation” value is -3.81% [at 172 µM] (inactive).

On to `C#C[C@]1(O)C=C[C@H]2[C@@H]3CCC4=CC(=O)CC[C@@H]4[C@H]3CC[C@@]21CC`, for which the “activation” value is 0.297% [at 30.3 µM] (inactive).

Regarding `[Cl][Sn]([Cl])([Cl])[Cl]`, the “activation” value is -0.196% (inactive).

Consider `Nc1ccc(N=Nc2ccccc2)cc1`, for which the “activation” value is -8.38% (inactive). Consider `CNC(=O)O/N=C(/CSC)C(C)(C)C`, for which the “activation” value was 1.7% (inactive). With `Cc1ncc(C[n+]2csc(CCO)c2C)c(N)n1` the figure was -2.48% (inactive); with `N#CN=C1SCCN1Cc1ccc(Cl)nc1`, -1.3% (inactive); with `O=C(CCCCl)c1ccc(F)cc1`, -2.27% [at 30.3 µM] (inactive). As to `Cc1cc(=O)[nH]o1`, the “activation” value is -0.601% (inactive). To `C[C@]12CC[C@@H](O)C[C@@H]1CC[C@@H]1[C@@H]2CC[C@]2(C)C(=O)CC[C@@H]12` belongs -3.3% (inactive). With `COc1ccc(C=O)cc1O` the figure was -1.72% (inactive). For `Clc1cc(Cl)c(-c2cc(Cl)c(Cl)cc2Cl)cc1Cl`, the “activation” value is -3.93% [at 30.3 µM] (inactive).

With `ClC(Cl)(Cl)Cl`, the “activation” value was -0.0632% (inactive). `C[C@H](CN1CCOCC1)C(C(=O)N1CCCC1)(c1ccccc1)c1ccccc1`: the “activation” value was -1.05% (inactive).

Consider `COc1ccc2c(c1OC)C(=O)O[C@H]2[C@@H]1c2cc3c(cc2CCN1C)OCO3`, for which the “activation” value was 0.176% [at 30.3 µM] (inactive). With `CC(C)COP(=O)(OCC(C)C)OCC(C)C` the figure was 0.893% (inactive). For `N#Cc1ccc(N(CC(N)=O)CC(F)(F)F)cc1C(F)(F)F`, the “activation” value is 0.211% (inactive). With `Cc1cc2c3c(c1)C(c1ccccc1)=N[C@@H](NC(=O)c1ccncc1)C(=O)N3CC2` the figure was -1.92% (inactive); with `C[C@H]1CCC[C@H](O)CCCCCc2cc(O)cc(O)c2C(=O)O1`, -5.15% (inactive); with `Clc1cc2c(cc1Cl)Oc1cc(Cl)c(Cl)cc1O2`, 1.03% [at 0.249 µM] (inactive). To `CC(C)[C@H](C(=O)OC(C#N)c1cccc(Oc2ccccc2)c1)c1ccc(OC(F)F)cc1` (stereo not given in full) belongs -0.475% (inactive); to `CC(Cc1ccc(C(C)(C)C)cc1)CN1C[C@@H](C)O[C@@H](C)C1` (stereo not given in full), -3.3% (inactive). Take `CCCN(CCC)C(=O)Cc1c(-c2ccc(Cl)cc2)nc2ccc(Cl)cn12`: the “activation” value is -7.77% [at 30.3 µM] (inactive). For `NC(=O)CI`, the “activation” value is -3.19% (inactive).

As to `O=C1C=CC(=O)c2ccccc21`, the “activation” value is 1.65% (inactive). `CN1[C@@H]2CC[C@H]1CC(O)C2` (stereo not given in full): the “activation” value was -1.11% (inactive). For the compound `CC/C(=N\OC/C=C/Cl)C1=C(O)CC(C2CCOCC2)CC1=O` (stereo not given), the “activation” value was -0.271% (inactive). With `CN/C(=N\[N+](=O)[O-])NCC1CCOC1` (stereo not given) the figure was 0.102% (inactive).
